PubChem BioAssay AID1159580 (chemical genetic matrix, 2015)
“And” between values parts separate entries of the source, which are not always exact repeats. Equal values may be shown once. The campaign covered roughly 5,500 compounds. About 2,000 (36%) were called active. About 18% were inconclusive and are not listed. No stated cut-off is given here; in the data, active means normalized growth mostly below about 0.91 (no sharp cut-off); inconclusive means no clear call, values can overlap the other calls; inactive means mostly above about 0.92. The list shows a part of the results.

Experiment: chemical genetic growth profiling, strain panel (AID 1159580);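 further: tested at 20 µM; growth read once vehicle control cultures reached saturation at 30 °C; 1 = growth at the plate median or of vehicle wells; lower values mean less growth of the strain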
Conditions: S. cerevisiae deletion strains, growth OD

Measured: normalized growth

COc1ccc(Cc2nccc3cc(OC)c(OC)cc23)cc1OC
inactive: locus YAL021C, strain ccr4, active compounds read low 1.04 | locus YAL026C, strain drs2, active compounds read low 1 | locus YAL030W, strain snc1, active compounds read low 1 | locus YAL040C, strain CLN3, active compounds read low 0.983 | locus YBL061C, strain skt5, active compounds read low 1 | locus YBR009C, strain hhf1, active compounds read low 0.995 | locus YBR021W, strain FUR4, active compounds read low 1.01 | locus YBR023C, strain chs3, active compounds read low 1.01 | locus YBR171W, strain sec66, active compounds read low 1.01 | locus YBR229C, strain ROT2, active compounds read low 1.01 | locus YBR231C, strain swc5, active compounds read low 0.998 | locus YBR279W, strain paf1, active compounds read low 1.01 | locus YCL011C, strain gbp2, active compounds read low 1.01 | locus YCL016C, strain dcc1, active compounds read low 1.01 | locus YCL029C, strain bik1, active compounds read low 0.992 | locus YCL061C, strain MRC1 (second series), active compounds read low 1 | locus YCL061C, strain MRC1, active compounds read low 1 | locus YCL069W, strain vba3, active compounds read low 1 | locus YCR088W, strain abp1, active compounds read low 1.01 | locus YDL005C, strain med2, active compounds read low 0.994 | locus YDL035C, strain GPR1, active compounds read low 1.01 | locus YDL040C, strain nat1, active compounds read low 0.998 | locus YDL074C, strain BRE1, active compounds read low 1.02 | locus YDL101C, strain DUN1, active compounds read low 1.01 | locus YDL134C, strain PPH21, active compounds read low 1.01 | locus YDL185W, strain tfp1, active compounds read low 0.992 | locus YDL192W, strain arf1, active compounds read low 0.989 | locus YDR001C, strain nth1, active compounds read low 0.999 | locus YDR069C, strain doa4, active compounds read low 0.989 | locus YDR101C, strain arx1, active compounds read low 0.996 | locus YDR137W, strain rgp1, active compounds read low 1.03 | locus YDR150W, strain NUM1, active compounds read low 1.02 | locus YDR159W, strain sac3, active compounds read low 0.962 | locus YDR162C, strain NBP2, active compounds read low 1 | locus YDR195W, strain ref2 0.981 | locus YDR297W, strain sur2, active compounds read low 1 | locus YDR318W, strain mcm21, active compounds read low 0.976 | locus YDR334W, strain swr1, active compounds read low 1.01 | locus YDR335W, strain msn5, active compounds read low 0.999 | locus YDR363W, strain ESC2, active compounds read low 0.988 | locus YDR388W, active compounds read low 0.993 | locus YDR392W, strain spt3, active compounds read low 0.921 | locus YDR502C, strain sam2, active compounds read low 0.986 | locus YEL003W, strain gim4, active compounds read low 0.996 | locus YEL037C, strain rad23, active compounds read low 1 | locus YEL061C, strain CIN8 (second series), active compounds read low 1 | locus YEL061C, strain CIN8, active compounds read low 1.01 | locus YER002W, strain NOP16, active compounds read low 0.994 | locus YER015W, strain faa2, active compounds read low 1 | locus YER016W, strain bim1, active compounds read low 0.996 | locus YER110C, active compounds read low 0.988 | locus YER111C, strain swi4, active compounds read low 1.01 | locus YER155C, strain BEM2 (second series), active compounds read low 0.987 | locus YER155C, strain BEM2, active compounds read low 1.01 | locus YER167W, strain BCK2, active compounds read low 1.01 | locus YFR010W, strain ubp6, active compounds read low 0.998 | locus YGL078C, strain dbp3, active compounds read low 0.99 | locus YGL086W, strain mad1, active compounds read low 0.994 | locus YGL167C, strain pmr1, active compounds read low 0.998 | locus YGL173C, strain kem1, active compounds read low 0.999 | locus YGL227W, strain vid30, active compounds read low 1 | locus YGL240W, strain doc1, active compounds read low 0.967 | locus YGL248W, strain PDE1, active compounds read low 1.01 | locus YGL253W, strain hxk2, active compounds read low 1.01 | locus YGR078C, strain PAC10, active compounds read low 0.975 | locus YGR135W, strain pre9, active compounds read low 0.977 | locus YGR229C, strain SMI1, active compounds read low 0.995 and 0.994 | locus YGR252W, strain gcn5, active compounds read low 0.949 | locus YHR013C, strain ard1, active compounds read low 1.07 | locus YHR027C, strain rpn1, active compounds read low 0.998 | locus YHR030C, strain SLT2, active compounds read low 1.02 and 0.98 | locus YHR079C, strain IRE1 (second series), active compounds read low 0.985 | locus YHR079C, strain IRE1, active compounds read low 0.972 | locus YHR094C, strain hxt1, active compounds read low 0.992 | locus YHR129C, strain ARP1, active compounds read low 1.02 | locus YHR142W, strain chs7, active compounds read low 0.998 | locus YHR200W, strain rpn10, active compounds read low 0.99 | locus YIL066C, strain RNR3, active compounds read low 1.01 | locus YIL073C, strain SPO22, active compounds read low 0.957 | locus YIL125W, strain kgd1, active compounds read low 0.991 | locus YIR030C, strain dcg1, active compounds read low 0.983 | locus YJL092W, strain hpr5, active compounds read low 1 | locus YJL095W, strain BCK1 (second series), active compounds read low 1 | locus YJL095W, strain BCK1, active compounds read low 1.03 and 0.985 | locus YJL115W, strain asf1, active compounds read low 1 | locus YJL129C, strain trk1, active compounds read low 0.985 | locus YJL134W, strain LCB3, active compounds read low 1.01 | locus YJL154C, strain vps35, active compounds read low 1 | locus YJL164C, strain tpk1, active compounds read low 0.996 | locus YJL166W, strain qcr8, active compounds read low 1.01 | locus YJL168C, strain set2, active compounds read low 0.995 | locus YJL187C, strain SWE1 (second series), active compounds read low 1.01 | locus YJL187C, strain SWE1, active compounds read low 0.996 | locus YJR043C, strain POL32, active compounds read low 1.01
